Measurements: PubChem BioAssay (NCI)
This is part of a sample that, as a whole, favours compounds with a hit. Of some 83,000 tested, about 20% had one in any assay.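 Assay: single dose, 48 h. Readout: percent growth (0 = no net growth; negative = cell death). Active: <10.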 Unmarked numbers belong to inactive results. Calls of active or inactive are those of the source.

Each molecule was assayed on HL-60(TB) leukemia (assay: NCI-60 one-dose screen, 48 h (100 = growth as untreated, 0 = no growth, -100 = all killed)). Conditions: 10 µM unless noted.

Structure (SMILES)	growth
Nc1c(C(=O)Nc2ccccn2)sc2nc3c(cc12)C(O)CCC3 (stereo not given)	9.6% (active)
CCCCCC1CCCCN1C(=O)OCC (stereo not given)	77.5%
COc1cccc(NC(=O)c2sc3nc4c(cc3c2N)CN(Cc2ccccc2)CC4)c1	50.1%
CCc1ccc(Oc2c(-c3ccc(OCCc4cccc(C(F)(F)F)c4)cc3O)n[nH]c2C(F)(F)F)cc1	50.9%
N#Cc1c(NC(=O)c2ccco2)[n+]([O-])c2cc(F)c(F)cc2[n+]1[O-]	38%
Cc1nn2c(-c3nc4ccc(Cl)cc4[nH]3)c(-c3ccc(F)cc3)nc2s1	117%
COc1ccc2c(c1)oc1c(C)c3c(c(C)c12)C(=O)N(CCOS(C)(=O)=O)C3=O	93.6%
CC1(C)CC(O)CCCCCCOc2c(CN)cccc2NC(=O)c2nc(cnc2N)-c2ccc(cc2)S1(=O)=O (stereo not given)	-49.3% (active)
CNC(=O)c1c(NC(=O)c2ccc(C(C)(C)C)cc2)sc2c(CN(C)C)c(O)ccc12	-33% (active)
O=C1/C(=C\c2cn(Cc3ccccc3)c3ccc(Br)cc23)c2ccccc2N1c1c(Cl)cccc1Cl	97%
COC(=O)Nc1ccc(-c2nc(-c3cccc(OC)c3)c(-c3ccnc(Br)c3)[nH]2)cc1	44.2%
COc1ccc(C(O)c2cc3c(N)c(C(=O)Nc4ccc(Br)cc4)sc3nc2C)cc1 (stereo not given)	-41.5% (active)
Cc1ccc(C)c(S(=O)(=O)NC2c3ccccc3Oc3ccccc32)c1	86.9%
C=C(C)[C@@H]1CC[C@]2(C)[C@H](CC=C3[C@@H]4C[C@](C)(C(=O)N5CCN(C)CC5)CC[C@]4(C)CC[C@]32C)[C@@]1(C)CCC#N	22.6%
Cc1cc2nc3c4cc(Cl)ccc4n(CCN(C)C)c3nc2cc1C	20%
CCOC(=O)C(CC(=O)O)=C(C(=O)OCC)C(=O)OCC	99.6%
O=C1C=CC2(NN=C(c3ccccc3)N2c2cccc(Cl)c2)C(Cl)=C1 (stereo not given)	33%
Cc1csc(Nc2nc(-c3ccc(Cl)cc3)nc(C(Cl)(Cl)Cl)n2)n1	69.3%
C/C(=N\NC(=O)c1ccc(C(C)(C)C)cc1)c1ccc(O)cc1O	9.36% (active)
COc1ccc(-c2nc(-c3ccccc3)c(-c3ccccc3)[nH]2)cc1OC1CCCCC1	97.6%

Structure (SMILES)	growth
CCOC(=O)CN(c1sc(C)c(C)c1C(=O)OCC)S(=O)(=O)c1ccc(C)cc1	94.2%
C[C@@H]1CC[C@@H]2[C@@H]1[C@H](OC(=O)/C=C/c1ccccc1)[C@]1(c3ccccc3)C[C@@H](NC(=O)CO)[C@@]2(C)O1	97.7%
Cc1ccc(C(=O)Nc2ccc(CN3CCN(C)CC3)c(C(F)(F)F)c2)cc1C#Cc1cnc(N)c2ccc(C#N)cc12	30.9%
COCCCNc1nc(NC(=O)c2cc(OC)cc(OC)c2)cc(-c2cccnc2)n1	90.2%
c1coc(CNc2c3ccccc3nc3ccccc23)c1	93%
COc1ccc(-c2c(-c3cc(OC)c(OC)c(OC)c3)noc2N)cc1	12.5%
O=c1c2cc(Br)cc(Br)c2nc(-c2ccc(Cl)cc2)n1/N=C/c1cccc(F)c1	71%
CCOC(Cc1c(N)[nH]c(=S)[nH]c1=O)OCC	90.3%
N#Cc1c(NC(=O)c2cccs2)[n+]([O-])c2ccc(Cl)cc2[n+]1[O-]	122%
O=C1/C(=C\c2cccn2Cc2ccccc2)c2ccccc2N1c1c(Cl)cccc1Cl	71%
COc1ccc(-c2cc(/C=C/C(=O)c3ccc(N)cc3)[nH]n2)cc1	-23% (active)
CC(=O)NNC(=S)/N=C\C(C(=O)c1ccccc1)=C(/O)c1ccccc1	103%
CN(C)c1ccc2cc(-c3ccc(Cl)c(Cl)c3)c(N)nc2c1	10.5%
N#C/C(=C\c1ccc2c(c1)OCO2)n1nnc2ccccc21	-10.9% (active)
CNCCCn1c2c(c3ccc(F)cc3c1=O)C(=O)c1cc(OC)cnc1-2	-16.7% (active)
CC(C)C[C@H](NC(=O)Cn1ccc(NCc2ccccc2)cc1=O)B(O)O	3.72% (active)
Cn1cc(C2=C(c3cccc4ccccc34)C(=O)NC2=O)c2cc(Br)ccc21	107%
COc1cccc(N=CNc2cccc(OC)c2)c1	96.7%
CC(=Nc1ccccc1)C1=C(O)C(Cc2ccccc2)NC1=O (stereo not given)	-52.3% (active)
CC(=O)O[C@H]1CC[C@]2(C)[C@H]3CC[C@@H]4[C@H]5[C@H](C(C)C)CC[C@]5(C(=O)OCC(CO)(CO)N=C(N)N)CC[C@@]4(C)[C@]3(C)CC[C@H]2C1(C)C	-24.7% (active)
